Out of some 53,000 compounds screened, about 900 (1.7%) showed an effect of 50% or more. Shown is part of a subset that was picked to be rich in strong results.
These molecules were tested on Mycobacterium tuberculosis (assay: Cornell - Phenotypic assay to identify agents that inhibit growth of Mycobacterium tuberculosis). Settings: 10 mM as filed; unlikely as a test dose.
Assay type: functional
Parameters: scale not given: direction of the effect not stated beside the values

Point of comparison: `CC(C)Sc1ccc(C(C)Nc2nc3c(cnn3C)c(=O)[nH]2)cc1` (configuration not stated), “Percent Effect” value 64.6%. Against it:
- COc1cc(C)nc(N2CCN(C(=O)c3ccn(C)c(=O)c3)CC2)n1 — lower, 29.4%
- Cn1c2ccccc2c2ncn(CCCN3CCOCC3)c(=O)c21 — lower, -22.77%
- Cc1nc(CCC(N)=O)cc(C2CCCCN2S(C)(=O)=O)n1 (configuration not stated) — lower, 34.9%
- Cc1nn(C)c(Cl)c1CNCc1cccnc1N1CCCCC1.Cl — lower, 10.36%
- Cc1ccccc1N1CCN(c2cc(N(C)C)ncn2)C(C)C1 (configuration not stated) — higher, 75.02%
- Cc1ccc(N2CCN(c3ccccc3C)CC2C)nn1 (configuration not stated) — lower, 29.54%
- Cc1ccccc1N1CCN(c2ccncn2)C(C)C1 (configuration not stated) — lower, 16.47%
- COCC1c2c(cnn2C)CCN1Cc1ccsc1 (configuration not stated) — lower, 24.96%
- Cc1noc(C)c1CN1C[C@H](C)[C@]2(CCN(Cc3cccnc3)C2=O)C1.O=C(O)C(F)(F)F.O=C(O)C(F)(F)F — lower, -5.753%
- Cn1ccnc1CN1CCC2(CCC(=O)N2CCN2CCCC2)CC1.O=C(O)C(F)(F)F.O=C(O)C(F)(F)F — lower, 19.98%
- Cc1cnn(CC2CN(c3ncnc4ccccc34)CCO2)c1 (configuration not stated) — lower, 29.19%
- CN(C)CC1CN(c2cnc3ccccc3n2)CCO1 (configuration not stated) — lower, -10.68%
- Cc1cnn(CC2CN(c3cnc4ccccc4n3)CCO2)c1 (configuration not stated) — higher, 106.1%
- Cc1nn(C)cc1-c1cc(C(=O)NCC(C)(C)c2ccccc2F)n[nH]1 — lower, -16.11%
- Cc1nn(C)cc1-c1cc(C(=O)NCC(C)(C)c2ccc(F)cc2)n[nH]1 — lower, 61.27%
- Cc1nn(C)cc1-c1cc(C(=O)NCC(C)(C)c2cccc(F)c2)n[nH]1 — lower, 26.97%
- COCC1c2nnn(CC3CC3)c2CCN1Cc1ccncc1.O=C(O)C(F)(F)F.O=C(O)C(F)(F)F (configuration not stated) — lower, 18.59%
- CN1CCC(Cc2cc(N(C)C)ncn2)C1 (configuration not stated) — lower, 2.45%
- CC(C)c1cc(CN2CCC(N)CC2)no1 — lower, -17.69%
- CC(C)c1cc(CN2CCNCC2)no1 — higher, 107.4%
- CC(C)c1cc(CN2CCC(CC(=O)O)CC2)no1 — lower, -2.549%
- CN1C[C@@H](C(=O)NC(C)(C)C)[C@@]2(COc3ccc(F)cc3C2=O)C1 — lower, 28.72%
- COc1ccccc1C1Cn2c(C)cnc2CN1Cc1ccc(C)nc1 (configuration not stated) — lower, -10.88%
- O=C(c1c(F)cccc1F)N1CCC[C@@H]1Cn1c(=O)oc2ccccc21 — lower, 34.56%
- COc1cccc(OC2CN(C(=O)c3sccc3C)C2)c1 — lower, 55.64%
- COc1cccc(OC2CN(C(=O)c3c(C)noc3C)C2)c1 — lower, 10.7%
- COc1cccc(OC2CN(C(=O)c3ccoc3C)C2)c1 — lower, -6.916%
- Cc1nc2c(c(NCc3cnc4c(c3)CCC4)n1)CNC2 — lower, 4.431%
- COCCS(=O)(=O)c1ncc(CN(C)C)n1Cc1ccccc1 — lower, 5.309%
- CN(Cc1cccc(F)c1)C(=O)CN1CCCCC1Cn1cncn1 (configuration not stated) — lower, -21.34%
- CN(Cc1cccc(F)c1)C(=O)CN1CCCC1CCc1ccccc1 (configuration not stated) — lower, 61.93%
- N#CCCN(CCC#N)C(=O)CN1CCCC1Cc1cccc(F)c1 (configuration not stated) — lower, 5.513%
- NC(=O)Nc1cccc(Oc2ccccn2)c1 — lower, 3.298%
- OCCN1CCN(CC(O)c2ccc(C(F)(F)F)cc2)CC1 (configuration not stated) — lower, -26.61%
- O=c1oc(-c2ccc(F)cc2)nn1CN1CCSCC1 — lower, -31.85%
- CC(C)NC(=O)[C@@H]1CN(C(=O)C2CC2)C[C@]12Cc1ccccc1C(=O)N2 — lower, 41.43%
- CN1C[C@@H](C(=O)NCC(F)(F)F)[C@@]2(CCc3ccccc3C(=O)N2)C1 — lower, 4.729%
- CCS(=O)(=O)N1C[C@@H](C(=O)NC(C)C)[C@@]2(Cc3ccccc3C(=O)N2)C1 — lower, 50.91%
- CCN(CC)c1ccc(NC(=O)NC(C)Cn2cccn2)cn1 (configuration not stated) — lower, -29.36%
- CC(CNC(=O)Nc1ccc(N(C)C)nc1)Cn1cccn1 (configuration not stated) — lower, 53.74%
- CC(Cn1cccn1)NC(=O)Nc1ccc(N(C)C)nc1 (configuration not stated) — lower, -5.183%
- CN1C[C@H](O)[C@]2(CCN(Cc3ccc(OC(F)(F)F)cc3)C2)S1(=O)=O — lower, 30.47%
- O=C(C[C@@H]1COC[C@H]2CN(Cc3ccc(F)cc3)C[C@@H]12)N1CCCC1.O=C(O)C(F)(F)F — lower, -5.358%
- CC(C)c1noc(C2CCN(C(=O)C3CCCO3)CC2)n1 (configuration not stated) — lower, 4.846%
- O=c1c2cc3c(cc2nnn1Cc1cccc(F)c1)OCCO3 — lower, -9.384%
- Cc1ccc2c(n1)N(Cc1cccnc1)CCN(C(=O)C1CC=CC1)C2 — lower, 30.61%
- O=C(Nc1nc2c(s1)CN(C(=O)NCc1cccs1)CC2)C1CC1 — lower, 25.74%
- COC(=O)Nc1nc2c(s1)CN(C(=O)NCc1cccs1)CC2 — lower, 35.61%
- CC(C)NC(=O)Nc1nc2c(s1)CN(C(=O)NCc1cccs1)CC2 — lower, 53.32%
- O=C(O)c1ccc(CN2CCCC(Cc3ccn[nH]3)C2)cc1 (configuration not stated) — lower, 18.19%
- Cc1cccc(OCCN2CCC(c3ccnn3CCO)CC2)c1 — lower, -13.34%
- Cc1nn(CCCNC(=O)C2CCN(S(C)(=O)=O)CC2)c(Cl)c1Cl — lower, 51.75%
- Cc1nn(CCCNC(=O)C2CCN(S(C)(=O)=O)CC2)cc1Cl — lower, 12.8%
- Cc1nn(CCCNC(=O)C2CCN(S(C)(=O)=O)CC2)cc1Br — lower, 34.63%
- CCCn1nnnc1COc1ccc(C(=O)OC)cc1 — lower, 2.105%
- CC(Nc1nc2c(cnn2C)c(=O)[nH]1)c1ccc(F)cc1 (configuration not stated) — lower, 46.54%
- CCC(=O)Nc1ccc(C(C)Nc2nc3c(cnn3C)c(=O)[nH]2)cc1 (configuration not stated) — lower, 16.12%
- Cc1nnc(Nc2cccc(C3CCCN(Cc4ncc[nH]4)C3)n2)s1 (configuration not stated) — lower, -14.35%
- CNCCCNc1nc(C2CCCC2)nc2c1cnn2C — lower, 15.27%
- Cn1ncc2c(NCCn3cccc3)nc(C3CCCC3)nc21 — lower, 23.68%
- CCOCCNc1nc(C2CCCC2)nc2c1cnn2C — lower, 15.61%
- Cn1ncc2c(NCCOCc3ccccc3)nc(C3CCCC3)nc21 — lower, 58.05%
- CC(C)N(CCNc1nc(C2CCCC2)nc2c1cnn2C)C(C)C — higher, 95.65%
- Cn1ncc2c(NCCCOc3cccnc3)nc(C3CCCC3)nc21 — lower, -0.5342%
- Cn1ncc2c(NCCOc3ccc(F)cc3)nc(C3CCCC3)nc21 — higher, 105.9%
- Cn1ncc2c(NCCC34CCCN3CCC4)nc(C3CCCC3)nc21 — lower, 10.87%
- CCS(=O)(=O)CCNc1nc(C2CCCC2)nc2c1cnn2C — lower, -9.599%
- Fc1ccc([C@@H]2COC[C@H]2NCc2cccc(F)c2)cc1.O=C(O)CC(O)(CC(=O)O)C(=O)O — lower, 12.54%
- CCCNC(=O)c1nn(CC)cc1NC(=O)c1cn(C)nc1C — lower, 34.88%
- CC(=O)Nc1nc(CN2CCn3c(C)nnc3C2)cs1 — lower, -12.41%
- COCCCn1c(CN2CCSCC2)cnc1S(=O)(=O)C1CCCC1 — lower, 27.36%
- COCCN1C[C@@H](c2ccccc2)[C@@]2(CCN(CC(=O)N(C)C)C2=O)C1.O=C(O)C(F)(F)F — lower, 13.65%
- O=C(c1n[nH]c(=O)c2ccccc12)N1CCCCC1c1ccn[nH]1 (configuration not stated) — lower, -33.63%
- CS(=O)(=O)c1cn[nH]c1C1CCCCN1C(=O)c1cncs1 (configuration not stated) — lower, -10.78%
- O=C(c1cncs1)N1CCCC1c1ccn[nH]1 (configuration not stated) — higher, 104.4%
- Cc1ncncc1C(=O)N1CCCC(Cc2nccs2)C1 (configuration not stated) — lower, -16.51%
- Cc1csc(CN2CC[C@H]3C[C@@H](c4nnc(C)[nH]4)O[C@@H]3C2)n1 — lower, -4.039%
- CC(C)N(C(=O)Cn1nc2n(c1=O)CCCCC2)C1CCC1 — lower, 0.8005%
- Fc1ccccc1CN1CCC[C@@H](Cn2nnc(-c3cccs3)n2)C1 — higher, 75.98%
- Fc1cccc(CN2CCC[C@H](Cn3nnc(-c4ccccn4)n3)C2)c1 — lower, 14.75%
- Fc1ccccc1CN1CCC[C@H](Cn2nnc(-c3cccs3)n2)C1 — lower, 35.5%
- CCc1ccccc1NC(=O)c1cnn(C)c1C — lower, 25.28%
- Nc1no[n+]([O-])c1C(=O)NCc1ccccn1 — lower, -59.59%
- O=C(c1ccncc1)N1CCCC1c1nc(O)cc(-c2ccccn2)n1 (configuration not stated) — lower, -36.16%
- CSCC(CCO)Nc1nc(C(F)F)nc2ccccc12 (configuration not stated) — lower, 41.07%
- CCc1noc(C(C)N2CCN(CC(=O)N3CCOCC3)CC2)n1 (configuration not stated) — lower, 11.6%
- N#Cc1cccc(NC2CC(=O)N(Cc3ccccc3Cl)C2)n1 (configuration not stated) — lower, -13.97%
- N#Cc1cccc(NC2CC(=O)N(CCCc3ccccc3)C2)n1 (configuration not stated) — lower, 2.519%
- N#Cc1cccc(NC2CC(=O)N(C3Cc4ccccc4C3)C2)n1 (configuration not stated) — lower, 53.28%
- O=C1CCC2(CCN(Cc3ccsc3)CC2)N1Cc1ccccc1 — lower, 26.5%
- Cc1ccoc1C(=O)NC1CCN(Cc2ccccc2C#N)CC1 — lower, -4.356%
- COc1ccc(NC(=O)NCC(C)N2CCc3ccccc32)cc1 (configuration not stated) — lower, 13.58%
- CC(CNC(=O)Nc1ccc(C#N)cc1)N1CCc2ccccc21 (configuration not stated) — lower, 62.86%
- CC(CNC(=O)c1ccc(C#N)cc1)N1CCc2ccccc21 (configuration not stated) — lower, 20.43%
- Cc1nc(C2CCCN2CC(=O)Nc2cc(C(C)(C)C)nn2C)no1 (configuration not stated) — lower, -17.86%
- O=C(c1cnc(-c2cccs2)s1)N1CCCC(n2ccnc2)C1 (configuration not stated) — lower, 6.926%
- Cc1oncc1C(=O)N1CCC2(CC1)CC(N1CCOCC1)C2.O=C(O)C(F)(F)F — lower, 14.16%
- Cc1nc(NCC2CC2)nc2c1COCC21CCN(CC(=O)N(C)C)C1 (configuration not stated) — lower, -16.56%
- CC(C)OCCn1nnnc1Cc1ccc(Br)cc1 — higher, 80.17%
- N#CCCCn1nnnc1Cc1ccc(Br)cc1 — lower, 19.45%
- OCCn1nnnc1Cc1ccc(Br)cc1 — lower, 32.76%

Reference: ChEMBL document CHEMBL3988442, “University of Dundee, Small-Polar-MMV Screening Library” (2021)
